Sampled rows, rich in hits. Any-hit rate of the full collection: about 2.4%.
D2 PAM-1 = potentiates the human D2 dopamine receptor allosterically. P14416. potentiation, % (no concentration beside the values). 360,000 compounds, 0.23% hits. DiscoveRx D2 beta-arrestin cells, luminescence, 90 min; 100% = 57 uM dopamine signal. AID 624464; in the data active = potentiation above about 50%; inconclusive = mostly about 30% to 49%
Target sequence (P14416 whole entry, looked up): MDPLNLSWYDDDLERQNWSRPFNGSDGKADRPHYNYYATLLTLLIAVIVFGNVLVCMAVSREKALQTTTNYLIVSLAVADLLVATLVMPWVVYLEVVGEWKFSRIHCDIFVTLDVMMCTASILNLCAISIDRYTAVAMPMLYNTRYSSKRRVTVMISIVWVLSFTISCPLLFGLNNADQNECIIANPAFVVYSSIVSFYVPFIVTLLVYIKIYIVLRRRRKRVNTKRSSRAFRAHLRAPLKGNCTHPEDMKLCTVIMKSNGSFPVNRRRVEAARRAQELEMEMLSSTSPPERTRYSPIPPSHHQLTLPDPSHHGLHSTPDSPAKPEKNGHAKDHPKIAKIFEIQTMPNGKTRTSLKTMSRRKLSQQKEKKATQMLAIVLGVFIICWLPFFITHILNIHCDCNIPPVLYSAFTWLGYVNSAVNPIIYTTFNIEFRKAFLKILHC
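PathHunter D2 cells, attached overnight at 37 deg C, received compound in DMSO plus dopamine at EC20 (50 nM final) for 90 min at 37 deg C. Beta-arrestin recruitment was read as luminescence after 1 h with detection reagent at ambient temperature.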
D2 PAM-2 = positive allosteric modulators of human D2 dopamine receptor; HEK293 T-REx D2, calcium flux, EC20 dopamine potentiation; potentiation, % at 10 µM; 340,000 compounds, 0.34% hits; AID 485347;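 active = potentiation over 3 SD above the plate norm, cut at about 30% in these data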; also: 0% is about no effect
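Primary screen. Calcium kinetics in induced HEK293 T-REx D2 cells: compound pre-addition 180 s, EC20 dopamine, 180 s more.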
D2 antag = antagonists of human D2 dopamine receptor | P14416 | HEK293 TREx D2 cells, calcium flux, dopamine EC80 | inhibition, % at 10 µM | 340,000 compounds, 2% hits; in the data active = inhibition above about 30%; inactive = below that, where a call was filed; also: 0% is about no effect
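Read-out: kinetic calcium fluorescence (1 cycle/s) in inducible HEK293 T-REx D2 cells after an EC80 dopamine addition that followed 180 s compound preincubation. Loss of the dopamine response indicates antagonism.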
D2 ag-1 = agonists of human D2 dopamine receptor | 340,000 compounds, 0.53% hits | HEK293 T-REx D2 cells, calcium flux agonist mode | activation, % at 2 µM;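 active = activation over 3 SD above normal in the single-dose calcium agonist read, cut at about 30% in these data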; also: 0% is about no effect
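Tetracycline-induced HEK293 T-REx cells with force-coupled D2 receptor, plated overnight at 30 C, loaded with no-wash calcium dye. After a 10 s baseline, compound was pin-added and calcium flux read kinetically for 180 s; calcium rises flagged agonists.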
D2 ag-2 = activates the human D2 dopamine receptor | DiscoveRx PathHunter D2 beta-arrestin, luminescence, 90 min; 100% = 57 uM dopamine signal | activation, % (no concentration beside the values) | 360,000 compounds, 0.084% hits | AID 624465; in the data active = activation above about 40%; inconclusive = between about 15% and that limit
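DiscoveRx PathHunter D2 beta-arrestin cells (2,100/well) attached overnight, then compound-stimulated 90 min at 37 C in HBSS/10 mM HEPES/0.1% Tween-20 buffer; beta-galactosidase complementation read by luminescence after 1 h at ambient temperature. Dopamine 57 uM final (EC100) as control.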
* hit, by the source's call; ? = inconclusive; . = no result given.

SMILES	D2 PAM-1	D2 PAM-2	D2 antag	D2 ag-1	D2 ag-2
O=c1cc(-c2ccsc2)oc2ccc(-c3ccc4cc[nH]c4c3)cc12	-8.9	.	.	.	-3.3
CC(C)OP(=O)(c1ccc(N(C)C)cc1)C(O)c1ccccc1F (stereo not given)	-8.0	-3.2	-7.0	0.4	-3.5
CCN(CC)c1ccc2cc(C(=O)NCc3ccc(F)cc3)c(=N)oc2c1	.	-8.7	2.3	46.2*	.
O=C(Cn1nc(CNc2ccc(Cl)cc2)[n+]2c1CCCCC2)c1ccccc1	-10.9	-14.1	6.8	-0.8	-3.3
Cc1nn(-c2ccccc2)c(Cl)c1C(=O)NCc1cccs1	-3.4	-6.3	44.5*	-1.2	-1.1
CCOC(=O)c1c(S(=O)(=O)N2CCCC(C(=O)Nc3cccc(C#N)c3)C2)c(C)n(C)c1C (stereo not given)	.	-2.5	.	22.7	.
COc1cc(C(C)=O)ccc1OCC(O)CN1CCN(c2cc(C)cc(C)c2)CC1 (stereo not given)	-4.2	-30.3	57.9*	1.4	3.8
COc1ccc(N(C(=O)c2snc(C(N)=O)c2N)C(C(=O)NCc2ccccc2)c2ccc(O)cc2)cc1 (stereo not given)	0.9	-2.9	0.3	0.1	-0.3
CCn1c2ccccc2c2cc(/C=N/NC(=O)c3cccc(C)c3)ccc21	7.8	8.3	-11.5	0.8	0.7
CCCCn1c(SCC(=O)Nc2cc(C)on2)nnc1-c1cccs1	-13.6	5.9	6.4	0.5	-3.7
Clc1cccc(CN2CCC(Cc3ccccc3)CC2)c1	-15.5	.	.	.	-2.1
Cn1c(C(=O)NCCCN2CCc3ccccc3C2)cc2c(=O)n(C)c3ccccc3c21	-11.9	-28.0	80.5*	0.3	-1.5
O=C(c1cc2nc(-c3cccs3)cc(C(F)(F)F)n2n1)N1CCCc2ccccc21	-18.3	-3.0	31.2*	0.1	-2.1
O=C(COC(=O)c1ccccc1-c1nc2ccccc2s1)NC1CCS(=O)(=O)C1 (stereo not given)	-15.3	-2.8	32.3*	0.1	0.8
Cc1nn(C)c(C(=O)NNC(=S)NCc2ccco2)c1Cl	-22.8	33.6*	-17.4	-0.6	-4.4
Cc1ccc(S(=O)(=O)Nc2ccc3c(c2)C(=O)c2ccccc2-3)cc1	-6.4	.	.	.	-7.1
O=C(c1cccc(Cl)c1)N1CCN(Cc2ccncc2)CC1	-11.1	4.2	-19.3	0.7	-4.4
O=C(Nc1nnc(SCC(=O)N2CCCCC2)s1)c1ccc(F)cc1F	0.9	-2.7	55.3*	0.5	3.1
O=C(NCc1ccccc1)c1cccc(NC(=O)C2CC2)c1	.	.	.	.	0.4
O=C(COC(=O)/C=C/c1ccco1)NCc1ccc(Cl)cc1Cl	0.4	.	.	.	7.5
Cc1cc(N/N=C/c2ccc(O)cc2O)nc(-c2ccccc2O)n1	?	1.8	-8.9	-0.4	41.5*
CCC(C(=O)Nc1cc(-c2cn3cccnc3n2)ccc1C)c1ccccc1 (stereo not given)	.	-5.5	.	.	.
c1ccc(CN2CCN(c3ncccn3)CC2)nc1	.	-22.3	37.3*	47.8*	.
OCC1(CCCc2ccccc2)CCN(Cc2cnc(N3CCOCC3)s2)CC1	-12.3	-3.0	-8.6	0.2	-2.4
Fc1ccc(CNc2cnccn2)cc1	-3.6	5.1	-16.5	0.3	-1.2
SMILES	D2 PAM-1	D2 PAM-2	D2 antag	D2 ag-1	D2 ag-2
O=C(O)c1ccccc1SCC(=O)N1c2ccccc2Sc2ccccc21	61.6*	-4.4	-6.3	-1.2	?
COc1ccccc1CNCC(=O)NCc1ccc(C)cc1	-26.9	-26.2	52.4*	0.3	-1.6
Clc1ccc2nc(C3CCN(Cc4ccccc4)CC3)[nH]c2c1	-18.3	-18.0	52.5*	-1.1	-1.5
Cn1c(=O)oc2cc(NC(=O)CCl)ccc21	-0.5	-4.6	31.9*	0.2	2.4
Cc1nn(C)c2c1c(-c1ccccc1)cc(=O)n2CC(=O)Nc1ccccc1C(F)(F)F	.	-7.6	.	-0.2	.
CN1CCN(c2nc(-c3ccccc3)ncc2S(=O)(=O)c2ccccc2)CC1	-5.8	-22.2	54.3*	-0.7	-7.7
O=c1nc2ccccc2c2n1CC(CN1CCN(c3ccc(F)cc3)CC1)N2 (stereo not given)	-7.6	12.5	-12.9	3.4	-3.0
O=C(c1cc(Br)ccc1OC(F)F)N1CCN2CCCC2C1 (stereo not given)	-3.6	-3.4	32.8*	-0.2	-0.9
Cn1c(=O)n(CCCc2ccccc2)c(=O)c2c1nc1n2CCN1c1ccc(F)cc1	.	6.8	.	-0.3	.
COc1cc(/C=N/NC(N)=O)ccc1OC(=O)c1cccs1	0.0	3.5	-3.3	-0.1	4.3
CN(C)S(=O)(=O)c1ccc(NC(=O)N2CCN(c3ccccc3)CC2)cc1	-5.7	21.6	9.0	3.1	-7.3
CCOC(=O)c1ccc[n+](CC(=O)Nc2cc(C(F)(F)F)ccc2Cl)c1	-15.0	-9.4	52.5*	0.0	-3.4
Cc1ccc(NS(=O)(=O)c2ccc3[nH]c4c(c3c2)CCCCCC4)cc1	.	5.6	.	0.8	.
O=C(c1nc2ccccn2c1CNCCCn1ncc2ccccc21)N1CCOCC1	-6.8	-8.4	-5.8	-0.1	-2.2
Clc1ccc(OCCCN2CCCC2)cc1Cl	-12.1	-24.3	7.5	-0.3	2.7
Cc1ccc(C)c(NC(=O)CSc2ccc(S(=O)(=O)N3CCCC3)cn2)c1	-8.5	-10.5	39.1*	-0.3	3.1
CCOC(=O)C1CCCN(c2oc(-c3ccc(F)cc3)nc2C#N)C1 (stereo not given)	6.2	2.3	35.1*	0.8	-2.7
CCCCC(=O)NCc1ccc2c(c1)cc(C)n2C	-10.7	-10.1	33.9*	0.5	-2.0
Cc1cccc2sc(NNC(=O)C3COc4ccccc4O3)nc12 (stereo not given)	5.1	-2.2	10.0	-0.6	7.4
CS(=O)(=O)c1ccc(Oc2ccc(-c3nnco3)cc2)c([N+](=O)[O-])c1	6.7	41.3*	-2.2	1.8	1.8
COCCOC(=O)c1c(C)oc2c1cc(NS(=O)(=O)c1ccc(Cl)c(C)c1)c1ccccc12	.	-18.0	.	-1.5	.
COc1cc(NC(=O)CCCC(=O)OCC(F)(F)C(F)F)nc(OC)n1	9.8	6.4	52.2*	-1.2	-0.2
C=CCNCCOc1c(C)cc(C)cc1Cl	-28.7	-22.4	31.6*	-0.3	-1.1
Cc1nc(NS(=O)(=O)c2ccccc2)sc1NC(=O)Nc1ccccc1	0.6	-10.5	55.3*	-1.0	?
CN(C)c1cccc2c(S(=O)(=O)Nc3ccccn3)cccc12	54.4*	.	-12.0	1.4	11.1
COc1ccccc1NC(=O)/C(=C/c1ccncc1)NC(=O)c1ccccc1	0.7	15.1	24.5	-0.8	-1.6
CCCOC(=O)c1cc(-c2ccc(C=O)o2)ccc1Cl	1.2	0.0	30.7*	-1.7	0.2
COc1cccc(NC(=O)[C@H](Cc2ccccc2)NC(=O)[C@@H]2Cc3ccccc3CN2)c1	-11.2	5.7	35.4*	-0.4	-1.2

Screens deposited in PubChem BioAssay by National Center for Advancing Translational Sciences (NCATS).
